PubChem BioAssay (NCI)
About 83,000 compounds went through this panel and 20% of them were active in at least one assay; those are over-represented in the sample as a whole.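 Activity criterion: percent growth below 10, measured after cells in 96-well plates were exposed to a single compound concentration for 48 hours.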 Activity calls are given as the source filed them.

Tests used:
Assay in all cases: NCI-60 one-dose screen, 48 h (100 = growth as untreated, 0 = no growth, -100 = all killed)
Details in all cases: 10 µM unless noted
SK-MEL-2 melanoma = test system: SK-MEL-2 melanoma
EKVX NSCLC = test system: EKVX NSCLC
SN12C renal = test system: SN12C renal
UO-31 renal = test system: UO-31 renal
TK-10 renal = test system: TK-10 renal
ACHN renal = test system: ACHN renal
CAKI-1 renal = test system: CAKI-1 renal
A498 renal = test system: A498 renal
CCRF-CEM leukemia = test system: CCRF-CEM leukemia
MOLT-4 leukemia = test system: MOLT-4 leukemia
SR leukemia = test system: SR leukemia
RPMI-8226 leukemia = test system: RPMI-8226 leukemia
OVCAR-8 ovarian = test system: OVCAR-8 ovarian
OVCAR-5 ovarian = test system: OVCAR-5 ovarian
OVCAR-4 ovarian = test system: OVCAR-4 ovarian
SK-OV-3 ovarian = test system: SK-OV-3 ovarian
IGROV1 ovarian = test system: IGROV1 ovarian
OVCAR-3 ovarian = test system: OVCAR-3 ovarian
HS 578T breast = test system: HS 578T breast
NCI/ADR-RES ovarian = test system: NCI/ADR-RES ovarian

Measured: growth

CCCCCCC(=O)Nc1ncc(Cc2ccc(C)cc2)s1
active: OVCAR-3 ovarian 8.65%
inactive: SK-MEL-2 melanoma 63.4% | EKVX NSCLC 53.4% | SN12C renal 49.4% | UO-31 renal 44.8% | TK-10 renal 65.8% | ACHN renal 46.3% | CAKI-1 renal 35.2% | A498 renal 19.5% | CCRF-CEM leukemia 21.3% | MOLT-4 leukemia 35.2% | SR leukemia 20.4% | RPMI-8226 leukemia 40.1% | OVCAR-8 ovarian 45.5% | OVCAR-5 ovarian 58.1% | OVCAR-4 ovarian 50.1% | SK-OV-3 ovarian 31.8% | IGROV1 ovarian 44.2% | HS 578T breast 21.7% | NCI/ADR-RES ovarian 29%

O=C(Cn1cc(CN2C(=O)c3ccccc3S2(=O)=O)nn1)Nc1cccc(Cl)c1
inactive: SK-MEL-2 melanoma 96.7% | EKVX NSCLC 103% | SN12C renal 110% | UO-31 renal 101% | TK-10 renal 103% | ACHN renal 102% | CAKI-1 renal 98.5% | A498 renal 110% | CCRF-CEM leukemia 104% | MOLT-4 leukemia 107% | SR leukemia 113% | RPMI-8226 leukemia 104% | OVCAR-8 ovarian 113% | OVCAR-5 ovarian 112% | OVCAR-4 ovarian 109% | SK-OV-3 ovarian 79.3% | IGROV1 ovarian 108% | OVCAR-3 ovarian 106% | HS 578T breast 107% | NCI/ADR-RES ovarian 93.1%

CCN(CCO)CC(C)Nc1ccc([N+](=O)[O-])c2sc3ccccc3c(=O)c12 (stereo not given)
active: UO-31 renal -15.6% | CAKI-1 renal -3.3% | IGROV1 ovarian -11.3%
inactive: SK-MEL-2 melanoma 36.6% | EKVX NSCLC 25.7% | SN12C renal 28.2% | TK-10 renal 58.8% | ACHN renal 11.5% | A498 renal 50.6% | CCRF-CEM leukemia 35.6% | MOLT-4 leukemia 17.3% | SR leukemia 13% | RPMI-8226 leukemia 40.9% | OVCAR-8 ovarian 26.2% | OVCAR-5 ovarian 57.7% | OVCAR-4 ovarian 43.7% | SK-OV-3 ovarian 45.6% | OVCAR-3 ovarian 49.1% | HS 578T breast 26.8% | NCI/ADR-RES ovarian 37.2%

CC[C@@H](c1ccc2cc(OC)ccc2c1)C(C)(C)C(=O)F
inactive: SK-MEL-2 melanoma 94.8% | EKVX NSCLC 96.1% | SN12C renal 105% | UO-31 renal 97% | TK-10 renal 126% | ACHN renal 104% | CAKI-1 renal 76.8% | A498 renal 98.4% | CCRF-CEM leukemia 114% | MOLT-4 leukemia 99.2% | SR leukemia 112% | RPMI-8226 leukemia 146% | OVCAR-8 ovarian 94.8% | OVCAR-5 ovarian 86.2% | OVCAR-4 ovarian 109% | SK-OV-3 ovarian 107% | IGROV1 ovarian 28.3% | OVCAR-3 ovarian 85.7% | HS 578T breast 91.8% | NCI/ADR-RES ovarian 77.5%

N=C(N)c1ccc(-c2ccc(-c3ccc(F)cc3)s2)s1
active: SN12C renal -50% | UO-31 renal -32.6% | ACHN renal -73.7% | CAKI-1 renal 0.453% | CCRF-CEM leukemia -33.6% | MOLT-4 leukemia -44.2% | SR leukemia -32.6% | RPMI-8226 leukemia -18.6% | OVCAR-8 ovarian -54.7% | OVCAR-5 ovarian -28.8% | OVCAR-4 ovarian -23.8% | IGROV1 ovarian -27.5% | OVCAR-3 ovarian -57.8% | NCI/ADR-RES ovarian -33.3%
inactive: SK-MEL-2 melanoma 73.6% | EKVX NSCLC 41.4% | TK-10 renal 28.5% | A498 renal 58.9% | SK-OV-3 ovarian 80.5% | HS 578T breast 84.6%

C=CCn1c(SCC(=O)Nc2ccc(C(=O)/C=C/c3cc(OC)c(OC)c(OC)c3)cc2)nnc1-c1cc(-c2ccc(OC)cc2)nc2ccccc12
inactive: SK-MEL-2 melanoma 102% | EKVX NSCLC 100% | SN12C renal 90.3% | UO-31 renal 76.3% | TK-10 renal 121% | ACHN renal 89.2% | CAKI-1 renal 81.5% | A498 renal 89% | CCRF-CEM leukemia 66.6% | MOLT-4 leukemia 66.4% | SR leukemia 50.9% | RPMI-8226 leukemia 55.5% | OVCAR-8 ovarian 72.8% | OVCAR-5 ovarian 105% | OVCAR-4 ovarian 90% | SK-OV-3 ovarian 98% | IGROV1 ovarian 98.5% | OVCAR-3 ovarian 93.4% | HS 578T breast 90.4% | NCI/ADR-RES ovarian 96.4%

C=C1C(=O)O[C@H]2[C@H]1CC/C(COC(=O)NCc1ccc(Cn3c(=O)sn(-c4ccc(OC)cc4)c3=O)cc1)=C\CC[C@@]1(C)O[C@@H]21
active: UO-31 renal -14.6% | TK-10 renal 1.08% | ACHN renal -8.56% | CCRF-CEM leukemia -34.7% | MOLT-4 leukemia -12.2% | RPMI-8226 leukemia -3.82% | OVCAR-3 ovarian -27.1%
inactive: SK-MEL-2 melanoma 68.1% | EKVX NSCLC 97.1% | SN12C renal 65.2% | CAKI-1 renal 55.9% | A498 renal 89.2% | SR leukemia 27.3% | OVCAR-8 ovarian 75.8% | OVCAR-5 ovarian 83.6% | OVCAR-4 ovarian 35.7% | SK-OV-3 ovarian 105% | IGROV1 ovarian 46.7% | HS 578T breast 90.7% | NCI/ADR-RES ovarian 95.8%

CCCC(O)Cn1ncc(C(=O)OCC)c1NC(=O)NCc1cccc(F)c1 (stereo not given)
inactive: SK-MEL-2 melanoma 90.7% | EKVX NSCLC 97.8% | SN12C renal 99.8% | UO-31 renal 79.3% | TK-10 renal 87.5% | ACHN renal 96.6% | CAKI-1 renal 84.6% | A498 renal 108% | CCRF-CEM leukemia 90.1% | MOLT-4 leukemia 70.6% | SR leukemia 80.1% | RPMI-8226 leukemia 75.2% | OVCAR-8 ovarian 94.8% | OVCAR-5 ovarian 100% | OVCAR-4 ovarian 87.2% | SK-OV-3 ovarian 100% | IGROV1 ovarian 97.2% | OVCAR-3 ovarian 99.7% | HS 578T breast 110% | NCI/ADR-RES ovarian 95.5%
